Results filed as inconclusive are left out. Active and inactive are the calls of the source. Unless noted, calls come from the whole dose curve; as a rule, active = well fitted curve in the direction sought with a large enough effect; inconclusive = small, poorly fitted or top-dose-only effect, or another doubt; inactive = no such curve, though single readings can be large; an effect the other way counts as inactive or inconclusive.
Columns and labels:
[1] = qHTS assay for small molecule antagonists of retinoid X receptor alpha signaling (AID 588546); conditions: HEK293T RXRa-UAS-bla, beta-lactamase ratio, antagonist mode; measured here: W530 green channel, cytotoxicity proxy;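 note: cells stimulated with 9-cis-retinoic acid as agonist; % is set by controls: 0 for no effect and ±100 for the full control effect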
Method in brief: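 Beta-lactamase reporter inhibition, read as CCF4 fluorescence ratio (ex 405, em 460/530 nm) after 2 h at RT. HEK293T UAS-bla cells, 2500/well, were stimulated with 9-cis-RA at 500 or 100 nM final alongside test compound for 18 h at 37 C.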

[2] = target: Thyroid hormone receptor beta (Homo sapiens) (UniProt P10828); assay: qHTS assay for small molecule antagonists of thyroid hormone receptor beta signaling (AID 588547; active = well fitted inhibition curve with a large enough effect in the signal ratio, with a control signal flat, not every such curve was filed as active; the % refers to the signal ratio;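 note: cells stimulated with 0.4 nM T3 agonist during compound exposure; series mostly up to about 77 µM; % is set by controls: 0 for no effect and ±100 for the full control effect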); conditions: TR-UAS-bla HEK293, beta-lactamase ratio, antagonist mode, 18 h
Thyroid hormone receptor beta (Homo sapiens), sequence (P10828 whole entry, looked up): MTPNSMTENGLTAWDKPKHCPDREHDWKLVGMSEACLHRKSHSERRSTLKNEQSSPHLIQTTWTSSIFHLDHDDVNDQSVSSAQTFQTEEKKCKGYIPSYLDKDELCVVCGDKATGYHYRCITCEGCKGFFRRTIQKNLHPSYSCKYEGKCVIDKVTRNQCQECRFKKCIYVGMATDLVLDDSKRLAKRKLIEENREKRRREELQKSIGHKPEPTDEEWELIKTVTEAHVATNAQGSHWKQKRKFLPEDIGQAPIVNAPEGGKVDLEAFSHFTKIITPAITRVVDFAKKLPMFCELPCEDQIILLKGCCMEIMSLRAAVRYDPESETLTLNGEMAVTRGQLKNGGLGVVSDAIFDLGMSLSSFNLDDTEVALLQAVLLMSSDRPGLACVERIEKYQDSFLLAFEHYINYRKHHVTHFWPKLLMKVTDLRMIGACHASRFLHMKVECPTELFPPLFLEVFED
Method in brief: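 Inhibition of T3-driven (0.4nM final) beta-lactamase reporter activity was measured over 0.59 nM to 92 uM compound after 18 h at 37 C. The cells were GripTite HEK293 TR-UAS-bla in charcoal/dextran-stripped serum, with CCF4 ratio read-out and IC50 from Hill fits.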

[3] = target: Voltage-gated inwardly rectifying potassium channel KCNH2 (Homo sapiens) (UniProt Q12809); assay: qHTS Assay for Small Molecule Inhibitors of the Human hERG Channel Activity (AID 588834);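 note: top concentration of the series differs between compounds; % is set by controls: 0 for no effect and ±100 for the full control effect; lower thallium flux fluorescence means stronger hERG block; nearly all actives have a fitted effect of over 50% in size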
Voltage-gated inwardly rectifying potassium channel KCNH2 (Homo sapiens), sequence (Q12809 whole entry, looked up): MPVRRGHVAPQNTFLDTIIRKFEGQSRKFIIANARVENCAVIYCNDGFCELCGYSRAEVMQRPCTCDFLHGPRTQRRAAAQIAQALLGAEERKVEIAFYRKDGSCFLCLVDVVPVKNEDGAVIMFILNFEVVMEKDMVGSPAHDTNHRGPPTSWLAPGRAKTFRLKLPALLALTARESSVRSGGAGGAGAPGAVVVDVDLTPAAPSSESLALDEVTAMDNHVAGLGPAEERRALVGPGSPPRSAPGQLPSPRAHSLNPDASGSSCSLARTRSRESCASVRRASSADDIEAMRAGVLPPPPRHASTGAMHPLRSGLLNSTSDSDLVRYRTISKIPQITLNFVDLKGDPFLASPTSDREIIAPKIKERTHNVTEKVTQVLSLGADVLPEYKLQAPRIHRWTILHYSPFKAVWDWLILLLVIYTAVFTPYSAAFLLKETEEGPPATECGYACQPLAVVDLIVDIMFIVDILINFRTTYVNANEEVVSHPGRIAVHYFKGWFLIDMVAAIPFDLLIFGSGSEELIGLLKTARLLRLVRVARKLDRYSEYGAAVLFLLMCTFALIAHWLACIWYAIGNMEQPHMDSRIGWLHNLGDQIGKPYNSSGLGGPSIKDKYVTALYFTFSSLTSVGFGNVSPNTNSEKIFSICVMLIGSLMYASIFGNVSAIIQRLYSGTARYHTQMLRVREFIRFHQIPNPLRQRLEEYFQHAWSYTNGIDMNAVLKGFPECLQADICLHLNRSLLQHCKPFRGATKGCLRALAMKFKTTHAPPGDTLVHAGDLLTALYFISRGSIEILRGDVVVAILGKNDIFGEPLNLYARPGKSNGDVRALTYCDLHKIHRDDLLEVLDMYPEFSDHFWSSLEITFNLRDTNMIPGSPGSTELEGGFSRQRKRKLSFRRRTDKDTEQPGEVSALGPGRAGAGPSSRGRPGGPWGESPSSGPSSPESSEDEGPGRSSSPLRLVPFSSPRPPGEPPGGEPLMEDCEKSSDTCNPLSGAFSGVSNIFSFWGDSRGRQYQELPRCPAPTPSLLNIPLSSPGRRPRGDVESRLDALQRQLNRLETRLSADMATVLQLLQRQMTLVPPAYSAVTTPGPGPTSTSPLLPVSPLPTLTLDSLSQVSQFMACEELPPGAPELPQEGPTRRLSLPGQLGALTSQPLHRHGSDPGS
Method in brief: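 Step 1: BacMam hERG transduction of U2OS, 4 hrs RT. Step 2: overnight 37 °C, plate 2000 cells/well, 4 hr. Step 3: FluxOR load, compound 10 min, stimulate, read fluorescence.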

[4] = qHTS assay for small molecule agonists of the antioxidant response element (ARE) signaling pathway (AID 651741; active = well fitted activation curve with a large enough effect in the signal ratio; the % refers to the signal ratio; note: potency is the fitted concentration of half-maximal effect)
Method in brief: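 Agonist activity is measured as ARE-driven beta-lactamase expression in a stable HepG2 reporter line, using 16 h compound treatment at 37 C and a FRET substrate fluorescence readout after 2 h.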

[5] = qHTS assay for small molecule activators of the p53 signaling pathway (AID 651743; active = well fitted activation curve with a large enough effect in the signal ratio, not every such curve was filed as active; the % refers to the signal ratio; note: series mostly up to about 92 µM; % of control where 0% means no effect); conditions: HCT-116 p53RE-bla, beta-lactamase FRET ratio, 16 h; activation: stronger effect = higher value
Method in brief: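 A beta-lactamase reporter under p53 response element control, stably carried by HCT-116 cells, reported pathway activation. Test compounds were applied for 16 hours at 37 C, and fluorescence was measured 2 hours after adding the B/G FRET substrate.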

[6] = qHTS assay for small molecule disruptors of the mitochondrial membrane potential - 1 hr assay (AID 651754; calls by dose curve; note: % is set by controls: 0 for no effect and ±100 for the full control effect; nearly all actives have a fitted effect of over 35% in size)
Method in brief: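 In this qHTS format, a 1 hr compound treatment of HepG2 cells precedes Mito-MPS staining, and membrane potential is judged from aggregate (red) against monomer (green) fluorescence intensity.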

[7] = qHTS assay for small molecule disruptors of the mitochondrial membrane potential - 5 hr assay (AID 651755; calls by dose curve; note: % is set by controls: 0 for no effect and ±100 for the full control effect; nearly all actives have a fitted effect of over 40% in size)
Method in brief: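 Membrane-potential dye readout: red aggregate (540 ex/590 em) versus green monomer (490 ex/535 em) fluorescence after 30 min dye loading, following 5 hr compound exposure at 37C of overnight-plated HepG2 cells.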

[8] = qHTS assay for environmental chemicals that activate the Aryl hydrocarbon Receptor (AhR) signaling pathway (AID 651777); conditions: 1A2-DRE human hepatoma cells, luciferase, 24 h; activation: stronger effect = higher value; note: % of control where 0% means no effect; nearly all actives have a fitted effect of over 15% in size
Method in brief: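 Luminescence read-out: One-Glo added for 30 min at RT after 24 hr compound treatment (37 C, 5% CO2) of human hepatoma cells expressing a DRE/CYP1A2 promoter–luciferase reporter; increased signal indicates AhR activation.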

[9] = target: Peroxisome proliferator-activated receptor alpha (Homo sapiens) (UniProt Q07869); assay: qHTS assay for small molecule agonists of the peroxisome proliferator-activated receptor alpha (PPARalpha) signaling pathway (AID 651778); conditions: PathHunter PPARalpha complementation, chemiluminescence, 6 h; stronger effect = higher value; note: % of control where 0% means no effect
Peroxisome proliferator-activated receptor alpha (Homo sapiens), sequence (Q07869 whole entry, looked up): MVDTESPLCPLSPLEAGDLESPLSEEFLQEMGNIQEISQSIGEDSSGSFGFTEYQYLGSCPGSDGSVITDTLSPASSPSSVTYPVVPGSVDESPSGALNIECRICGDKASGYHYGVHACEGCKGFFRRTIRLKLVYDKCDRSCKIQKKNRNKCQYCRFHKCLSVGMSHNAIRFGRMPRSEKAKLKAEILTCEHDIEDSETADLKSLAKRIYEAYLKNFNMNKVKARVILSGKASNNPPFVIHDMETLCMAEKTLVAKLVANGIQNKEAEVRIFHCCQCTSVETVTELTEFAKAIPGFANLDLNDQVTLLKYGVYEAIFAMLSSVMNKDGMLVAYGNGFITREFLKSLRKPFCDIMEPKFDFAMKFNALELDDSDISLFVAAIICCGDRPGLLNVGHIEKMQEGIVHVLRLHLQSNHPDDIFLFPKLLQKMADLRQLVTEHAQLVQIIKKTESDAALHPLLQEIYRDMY
Method in brief: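 Chemiluminescence from complemented enzyme reported PPARalpha activation in cells after 6 hr of compound treatment at 37 C. The detection reagent was incubated for 60 min at room temperature, and compounds were scored as agonists.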

[10] = target: Nuclear receptor ROR-gamma (Homo sapiens) (UniProt P51449); assay: qHTS assay for small molecule antagonists of the retinoid-related orphan receptor gamma (ROR-gamma) signaling pathway (AID 651802);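 note: CHO cells with doxycycline-induced ROR-gamma expression; luciferase reporter luminescence driven by ROR response element; series mostly up to about 92 µM; % is set by controls: 0 for no effect and ±100 for the full control effect; nearly all actives have a fitted effect of over 60% in size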
Nuclear receptor ROR-gamma (Homo sapiens), sequence (P51449 whole entry, looked up): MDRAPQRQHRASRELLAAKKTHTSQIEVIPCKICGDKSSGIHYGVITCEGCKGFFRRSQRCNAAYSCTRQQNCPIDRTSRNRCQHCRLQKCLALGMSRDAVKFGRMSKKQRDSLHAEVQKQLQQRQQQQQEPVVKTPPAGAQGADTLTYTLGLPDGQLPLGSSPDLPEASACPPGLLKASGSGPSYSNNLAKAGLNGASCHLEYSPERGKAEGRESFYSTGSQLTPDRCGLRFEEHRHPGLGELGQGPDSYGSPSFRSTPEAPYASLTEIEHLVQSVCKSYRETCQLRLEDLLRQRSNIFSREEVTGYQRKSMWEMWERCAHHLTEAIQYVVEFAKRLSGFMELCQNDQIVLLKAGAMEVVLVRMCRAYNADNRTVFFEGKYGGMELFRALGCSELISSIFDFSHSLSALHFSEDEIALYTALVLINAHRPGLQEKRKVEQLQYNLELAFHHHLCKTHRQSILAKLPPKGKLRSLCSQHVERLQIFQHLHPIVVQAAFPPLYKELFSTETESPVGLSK
Method in brief: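 Doxycycline-induced reporter activity in engineered CHO cells (TET-inducible ROR, RORE-LUC) was measured by luminescence after 16hr compound exposure at 37C.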

[11] = qHTS assay for small molecule agonists of the antioxidant response element (ARE) signaling pathway measured by Nrf2-dependant transcriptional activity (AID 720636; active = well fitted curve in the direction sought with a large enough effect in the repeat runs; an effect the other way counts as inactive or inconclusive;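 note: HepG2 cells with an ARE-driven luciferase reporter; % of control where 0% means no effect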)
Method in brief: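 HepG2 ARE-luc reporter line, 1% dialyzed FBS; 6 hr attachment at 37 C, compound pinned in, 16 hr at 37 C/5% CO2; ONE-Glo, 30 min RT, luminescence read.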

[12] = qHTS assay for small molecule agonists of the antioxidant response element (ARE) signaling pathway measured by Nrf2-dependant transcriptional activity - cell viability counter screen (AID 720653; active = well fitted curve in the direction sought with a large enough effect in the repeat runs; an effect the other way counts as inactive or inconclusive; note: % is set by controls: 0 for no effect and ±100 for the full control effect); conditions: ARE-bla HepG2 viability, CellTiter-Glo ATP luminescence, 16 h; stronger effect = lower value
Method in brief: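 Cytotoxicity counter screen: intracellular ATP quantified by CellTiter-Glo luminescence in the same ARE-bla HepG2 plates, after 16 h compound exposure and a 2 h beta-lactamase substrate step.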

[13] = qHTS assay for cell viability of HEK293 cells (AID 743288); conditions: ATP luminescence (CellTiter-Glo), 18 h; max response: stronger effect = lower value; note: % is set by controls: 0 for no effect and ±100 for the full control effect; nearly all actives have a fitted effect of over 50% in size
Method in brief: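 Viable-cell counts were inferred from luciferase-based ATP content in HEK293 cells seeded at 2,000/well, pre-incubated ≥5 h, then dosed with DMSO-solubilised compounds for 18 h at 37 C.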

[14] = HepG2 viability counterscreen (readout 2: ATP content) against the NCATS DSHEA and TCM libraries (AID 1794840); note: 0% is about no effect
Method in brief: (§1)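 Same wells read twice: first fluorescence from cleaved GF-AFC substrate (25 uM final, 30 min, 37C) for live-cell protease, then CellTiter-Glo luminescence after 30 min at room temperature for ATP. HepG2 cells were exposed ~24 h to substances.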

[15] = HepG2 viability counterscreen (readout 1: protease activity) against the NCATS DSHEA and TCM libraries (AID 1794841);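 note: cells exposed to compounds for about 24 h before the protease read; 0% is about no effect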
Method in brief: as §1

[16] = KB-3-1 P-gp reporter qHTS against the NCATS DSHEA and TCM libraries (AID 1919975); note: 0% is about no effect
Method in brief: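 KB-3-1 parental line, 1536-well qHTS: cells seeded, ~4 h attachment, pintool compound addition, ~72 h at 37C, then CellTiter-Glo, 30 min RT, luminescence. Concentration-response format.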

[17] = target: Cytochrome P450 1A2 (Homo sapiens) (UniProt P05177); assay: qHTS for inhibitors of CYPIA2 against the NCATS DSHEA and TCM libraries (AID 1919976); note: potency is the fitted concentration of half-maximal effect
Cytochrome P450 1A2 (Homo sapiens), sequence (P05177 whole entry, looked up): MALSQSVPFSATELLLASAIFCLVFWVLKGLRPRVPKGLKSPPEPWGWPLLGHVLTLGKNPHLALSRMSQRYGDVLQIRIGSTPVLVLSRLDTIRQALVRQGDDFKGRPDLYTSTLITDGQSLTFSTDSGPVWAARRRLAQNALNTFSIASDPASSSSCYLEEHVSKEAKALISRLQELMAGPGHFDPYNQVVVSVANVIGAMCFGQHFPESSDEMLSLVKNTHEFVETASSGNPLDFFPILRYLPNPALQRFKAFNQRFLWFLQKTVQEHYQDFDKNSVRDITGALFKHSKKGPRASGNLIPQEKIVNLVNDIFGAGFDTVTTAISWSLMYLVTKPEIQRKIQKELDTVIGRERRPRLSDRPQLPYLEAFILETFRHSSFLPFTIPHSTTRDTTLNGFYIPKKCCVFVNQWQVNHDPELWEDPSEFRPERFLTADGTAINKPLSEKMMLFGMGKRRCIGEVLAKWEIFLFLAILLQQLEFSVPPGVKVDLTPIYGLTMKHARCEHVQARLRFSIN
Method in brief: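 Furafylline served as the plate control. Compounds met CYP1A2 and pro-luciferin substrate 15 min before NADPH regeneration solution (1x) was added; after 30-45 min at RT, P450-Glo reagent was added for 30 min and luminescence was measured.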

[18] = KB-8-5-11 P-gp reporter qHTS against the NCATS DSHEA and TCM libraries (AID 1919977); note: 0% is about no effect
Method in brief: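 KB-8-5-11, 500 cells/well, DMEM/10% FBS without colchicine; 4 h attach; cpd titrations, 72 h, 37C/5% CO2; CellTiter-Glo, 30 min RT, luminescence.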

[19] = qHTS Counterscreen for compound interference against the NCATS DSHEA and TCM libraries (AID 1919978); conditions: firefly luciferase detection reagent interference, luminescence;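 note: compounds preincubated with 1 µM D-luciferin or buffer before detection reagent; % of control where 0% means no effect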
Method in brief: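 Compounds, titrated from 19.5 nM to 39.8 uM final, were pinned onto 1 uM D-luciferin or plain 100 mM potassium phosphate. After 15 min at room temperature, luciferin detection reagent was added for 30 min before the luminescence read.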

[20] = Dual reporter qHTS for agonist of Pregnane X Receptor (hPXR) against the NCATS DSHEA and TCM libraries: Fluorescence readout (AID 1920058); note: 0% is about no effect
Method in brief: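 In this qHTS counter-read, reporter-bearing HepG2 cells in charcoal-stripped serum received substances for approximately 24 h before viability was assessed fluorometrically with CellTiter-Fluor.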

[21] = target: Nuclear receptor subfamily 1 group I member 2 (Homo sapiens) (UniProt O75469); assay: Dual reporter qHTS for agonist of Pregnane X Receptor (hPXR) against the NCATS DSHEA and TCM libraries: Luminescence readout (AID 1920059); note: 0% is about no effect
Nuclear receptor subfamily 1 group I member 2 (Homo sapiens), sequence (O75469 whole entry, looked up): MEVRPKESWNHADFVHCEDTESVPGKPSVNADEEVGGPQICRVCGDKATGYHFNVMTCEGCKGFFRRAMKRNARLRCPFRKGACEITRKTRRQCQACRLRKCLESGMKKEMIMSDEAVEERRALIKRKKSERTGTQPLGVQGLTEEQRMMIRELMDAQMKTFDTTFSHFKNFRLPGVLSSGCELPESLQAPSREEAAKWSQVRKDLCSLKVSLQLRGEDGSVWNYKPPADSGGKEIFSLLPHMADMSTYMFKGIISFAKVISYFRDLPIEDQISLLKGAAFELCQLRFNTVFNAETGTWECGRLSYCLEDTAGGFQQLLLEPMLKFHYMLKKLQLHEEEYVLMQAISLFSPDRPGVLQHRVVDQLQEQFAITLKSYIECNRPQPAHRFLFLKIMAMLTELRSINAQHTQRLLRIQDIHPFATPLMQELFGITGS
Method in brief: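 Luminescent PXR reporter read (ONE-Glo) after a CellTiter-Fluor viability read, following 24 h, 37C treatment of HepG2 cells stably carrying hPXR-Luc.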

[22] = target: Nuclear receptor subfamily 1 group I member 2 (Homo sapiens) (UniProt O75469); assay: Dual reporter qHTS for antagonist of Pregnane X Receptor (hPXR) against the NCATS DSHEA and TCM libraries: Luminescence Readout (AID 1920060);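 note: HepG2 cells carrying hPXR luciferase reporter stimulated with rifampicin at 2 µM; 0% is about no effect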
Method in brief: (§2)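 In antagonist mode, 2 uM rifampicin was added to hPXR-Luc HepG2 cells alongside test substances, incubated 24 h at 37 C; luminescence gave reporter activity, and CellTiter-Fluor fluorescence (405/540 nm) gave viability.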

[23] = Dual reporter qHTS for antagonist of Pregnane X Receptor (hPXR) against the NCATS DSHEA and TCM libraries: Fluorescence Readout (AID 1920061); note: 0% is about no effect
Method in brief: as §2

COC1=CC(=O)O[C@@H](/C=C/c2ccc3c(c2)OCO3)C1
10.1%: max response [1]
inactive: activity change % (negative = inhibition) [2] 4.69% | Potency [3] | activation [5] -5.07% | Potency [6] | Potency [7] | activation [8] 3.16% | max response [9] -0.53% | Potency [10] | outcome [11] | max response [12] -10.1% | max response [13] -22% | outcome [14] | outcome [15] | outcome [16] | Potency [18] | max response [19] 0.0511% | outcome [20] | Potency [21] | outcome [22] | outcome [23]
active: Potency [4] 6.68 µM | Potency [17] 11.2 µM
